Experimental data published in PubChem BioAssay.
The source made the active and inactive calls. How the calls were made is not given here.

How the values were obtained:
[1] = blockers of cytochrome c efflux from mitochondria – biochemical, purified mitochondria (AID 1603); conditions: stronger effect = lower value;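 further: mouse liver mitochondria challenged with calcium chloride; signal normalized to the plate average as 100%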
[2] = polyglutamine aggregate formation blockers (AID 1604); conditions: polyglutamine-induced protein aggregation inhibition assay; stronger effect = higher value; tested at 2.5 µM
[3] = glutamate transport activators, MN-1 cells, MN-1 cell line (AID 1612); conditions: MN-1 motor neuron cells, stronger effect = higher value;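 further: tested at 1 µM final; 0% = mean of DMSO vehicle wells on each plate; positive means more glutamate uptake than control and negative means less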
[4] = GFP-Q80 aggregate reduction, neuronal-like cells, cell-based, NGF-treated PC12, GFPQ80 (AID 1614); conditions: PC12 NGF-treated GFP-polyQ80 inclusion reduction;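 further: lower means fewer inclusions and 0 means no inclusions at all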
[5] = 75Q-TubH aggregate inhibition, S. cerevisiae, yeast (AID 1616); conditions: S. cerevisiae 75Q-TubH polyglutamine aggregation suppression; stronger effect = higher value
[6] = chitosan synthesis blockers in C. neoformans – flow cytometry, Cibacron Brilliant Red staining (AID 1347148); conditions: Cryptococcus neoformans chitosan, stronger effect = lower value; at 10 µM unless noted;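 further: compound exposure lasted three days at 37 degrees C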

| Compound | cytochrome c release ratio [1] | inhibition of aggregation [2] | glutamate uptake change [3] | inclusion score [4] | aggregation suppression score [5] | fold fluorescence [6] |
| --- | --- | --- | --- | --- | --- | --- |
| COc1ccc2c(c1OC)C(=O)OC2[C@H]1c2c(cc3c(c2OC)OCO3)CCN1C (stereo partly specified) | 0.93 | 66.2% | -10.2% | 2 | 1.38 | – |
| Cc1ccc(S(=O)(=O)N[C@@H](Cc2ccccc2)C(=O)CCl)cc1 | – | – | – | – | – | 6.27 [at 142.1 µM] (inactive) |
